Where “and” joins values, the source holds several entries; their conditions need not be identical. Identical values can stand only once. This is part of a sample that, as a whole, favours compounds with a hit. Of some 83,000 tested, about 20% had one in any assay.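 The endpoint reported here, percent growth, reads 100 for growth as untreated, 0 for no net growth and -100 for all cells dead.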 A number with no mark means an inactive call. Calls of active or inactive are those of the source. How the source made its calls: active means growth percent below 10; inactive means the rest.

The subject of the assay is MDA-MB-468 breast. Nature of the assay: NCI-60 one-dose screen, 48 h (100 = growth as untreated, 0 = no growth, -100 = all killed). Particulars: 10 µM unless noted.
As for `O=C1/C(=C/c2cccc(F)c2)CN(C(=O)C(Cl)Cl)C/C1=C\c1cccc(F)c1`, the growth is -47.4% (active).
The result for `COc1cc(OC)cc(C2C(C#N)=C(N)Oc3c2ccc2ccc(O)cc32)c1` (stereo unspecified) reads -16.6% (active).
As to `Clc1ccc(C2=NN(c3ccc(Cl)cc3)C(c3cccc(Nc4ccnc5cc(Cl)ccc45)c3)C2)cc1` (stereo unspecified), the growth was 78.2%.
As for `COc1ccc2[nH]cc(-c3nc(-c4c[nH]c5ccncc45)cs3)c2c1`, the growth is -33.9% (active).
As to `CCOC(=O)c1cc(/C(=N\O)c2cc(OC)c(OC)c(OC)c2)n2c(C)cccc12`, the growth was 21.8%.
The value for `O=C1OC(C(Cl)(Cl)Cl)OC1C(Cl)(Cl)Cl` (stereo unspecified) was 109%.
The result for `O=C1Nc2ccccc2/C1=C/c1cccs1` reads -20.2% (active).
On to `O=c1c2ccccc2nc(SCCN2CCCCC2)n1CCc1ccccc1`, for which the growth is 92%.
The result for `CC(C)CC(=O)C(CCc1ccccn1)C(C)C` (stereo unspecified) reads 109%; that for `COc1cc(Cn2c(SCC(=O)Nc3ccc(Cl)cc3)nc3ccccc3c2=O)cc(OC)c1OC`, 47.1%.
The result for `COc1nc2c(cc1S(=O)(=O)c1ccccc1)CCc1c-2cnn1-c1ccccc1` reads 45.3%.
The result for `CCOC(=O)c1cn2ncnc(Oc3ccc(NC(=O)NCCN(CC)CC)c(Cl)c3)c2c1C` reads 52.8%.
In the case of `O=C(Nc1ccc(Br)cc1)Nc1ccccc1Cl`, the growth is 69.2%.
Turning to `CCOc1cccc(-c2nc(N)nc(Nc3ccccc3SSc3ccccc3Nc3nc(N)nc(-c4cccc(OCC)c4)n3)n2)c1`, the growth was 107%.
Regarding `CCCCCCNC(=O)Oc1ccc(/C(=C(\C)c2ccccc2)c2ccc(OCCCN(C)C)cc2)cc1`, the growth was 95%.
For `CNC(=O)c1cc(Oc2ccc3c(c2)sc2nc(-c4cc(C(F)(F)F)cc(C(F)(F)F)c4)cn23)ccn1`, the growth was 4.64% (active).
The value for `COC12C=C/C(=C(/C(=O)OCCSc3ccnn3C)C(=O)CCCCCCCCC3(OC)C=C/C(=C(/C(=O)OCCSc4ccnn4C)C(=O)CCCCCCCC1)O3)O2` was -6.23% (active).
The result for `CC(=O)Nc1cccc(-n2c(=O)n(C3CC3)c(=O)c3c(Nc4ccc(I)cc4F)n(C)c(=O)c(C)c32)c1` reads 77.2%.
The value for `COc1cc(/C=C/c2cc(/C=C/c3ccc(O)c(OC)c3)n(C(N)=O)n2)ccc1O` was -14.3% (active); that for `Cn1ccnc1C(=O)/C=C/c1ccc(NC(=O)Nc2ccccc2)cc1` was -45.8% (active); that for `CCCCCCCN(CCCCCCC)C(=N)c1ccc(OC)c2ccccc12` was -85% (active).
Take `CCCCNC(=O)Oc1ccc(/C(=C(\C)c2ccc(Cl)cc2)c2ccc(OCCN3CCCCC3)cc2)cc1`: the growth was 62.9%.
The value for `Cn1cnc([N+](=O)[O-])c1/C=C1\Oc2ccc(Br)cc2C1=O` was 80.9%; that for `O=C1c2ccccc2C(=O)c2c(NCCNCCO)ccc(NCCNCCO)c21` was -71.9% (active) and -54.1% (active) and -20.9% (active).
For the molecule `O=C(Nn1c2c(sc1=NCc1ccccc1)C(=O)c1ccccc1C2=O)c1cc2ccc1CCc1ccc(cc1)CC2`, the growth was 80%.
The result for `c1cc(CNCCNCc2ccncc2)ccn1` reads 104%; that for `O=S(=O)(NCCNc1cc(-c2cn(-c3ccccc3)nc2-c2cccc(O)c2)ccn1)c1ccccc1`, 34.2%; that for `C#COc1cccc(Nc2ncnc3cc(NC(=O)[C@@H](C)Cl)ccc23)c1`, 12% [6.25 µM].
The result for `Nc1c(C(=O)c2ccc(Cl)cc2)sc(Nc2ccccc2)c1-c1nc2ccccc2s1` reads 14.7%; that for `Nc1nc(-c2ccccn2)cc(-c2cc(-c3ccccn3)nc(N)n2)n1`, 98.7%; that for `COc1ccc(/C=C/C(=O)c2ccc(NC(=O)CSc3nnc(-c4ccc5nc(-c6ccc(Cl)cc6)[nH]c5c4)o3)cc2)cc1`, 110%.
The value for `COc1ccc2cc1Oc1ccc(cc1)C[C@H]1c3c(cc4c(c3Oc3cc5c(cc3OC)CCN(C)[C@@H]5C2)OCO4)CCN1C` was 7.08% (active).
Turning to `COc1cc(/C=C/C(=O)/C=C/c2cc(OC)c3c(c2OC)OCO3)c(OC)c2c1OCO2`, the growth is 23.1%.
The result for `CCOC(=O)c1sc(NCC(=O)Nc2cccc([N+](=O)[O-])c2)c(C(=O)OCC)c1C` reads -47.4% (active).
The result for `Cn1cc(-c2ccc(F)c(C(F)(F)F)c2)nc1C1CCN(c2ncnc3[nH]ncc23)CC1` reads 64.6%.
The value for `NC(=S)NN=C1CCCC1` was 14.1%.

The values above are taken from PubChem BioAssay (NCI).
